# IEC-6 cytotox: kills IEC-6 intestinal cells in KLF5 counter-screen | IEC-6 cytotoxicity, luminescence viability | inhibition, % at 5 µM | hit rate 0.78% among 290,000 | AID 1825
# KLF5 inhibitor: inhibitors of KLF5 expression; AID 1700; hit rate 0.23% among 290,000; inhibition, % at 5 µM; DLD-1 KLF5 promoter-luciferase reporter, luminescence;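 active = inhibition above a per-plate limit of that plate's mean compound inhibition plus 3 SD, cut at about 60% in these data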;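 also: higher means less KLF5 promoter-driven luciferase light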
# BaF3 parental: reduces parental Ba/F3 cell viability, JAK2V617F counter-screen | CellTiter-Glo ATP luminescence | inhibition, % at 5.6 µM | hit rate 1.1% among 220,000;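 active = inhibition above a per-campaign cutoff, the mean inhibition of all tested compounds plus 3 SD, cut at about 27% in these data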
# Ba/F3 V617F tox: reduce viability of Ba/F3 cells dependent on JAK2V617F; Ba/F3 EpoR-JAK2V617F viability, ATP luminescence; inhibition, % at 5.6 µM; hit rate 1.1% among 220,000; AID 1446;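 active = inhibition above the campaign mean plus 3 SD over all tested compounds, cut at about 24% in these data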;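 also: cytokine-independent growth of Ba/F3 cells driven by EpoR plus mutant JAK2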
# APP transl inh: APP translation inhibition. hit rate 0.82% among 190,000. SH-SY5Y APP 5'UTR-luciferase reporter, luminescence. AID 1285. inhibition, % at 2 µM;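 active = inhibition above a set limit, derived from the sample mean plus 3 SD, cut at about 45% in these data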
# IEC-6 tox confirm: IEC-6 cytotoxicity, confirmation assay; shares compounds with IEC-6 cytotox; IEC-6 rat intestinal epithelial viability, luminescence; inhibition, % at 5 µM; hit rate 63% among 1,900; AID 1907
# Numbers stand for hits; 0 = inactive; - = no result given. Most compounds without a hit are left out; they make up all but 1.9% or so of the library. Rule as the data show it, unless noted: active = inhibition above about 22%; inactive = the rest.
SMILES,IEC-6 cytotox,KLF5 inhibitor,BaF3 parental,Ba/F3 V617F tox,APP transl inh,IEC-6 tox confirm
Cc1cccc(Cc2cnc(NC(=O)C3=NCCN3)s2)c1,0,0,0,0,0,-
Cc1cc(NCc2ccccn2)n2ncc(-c3ccccc3)c2n1,84,0,0,0,-,31
Cc1cc(NCc2ccccn2)n2ncc(-c3ccc(Cl)cc3)c2n1,29,0,0,0,-,30
Cc1c2ccccc2nc2c(F)c(NCCO)c(F)c(F)c12,0,0,0,0,0,-
COc1ccc(-n2c(C)cc(/C=N/Nc3nnc(C)n3N)c2C)cc1,100,0,0,0,0,0
O=C(Nc1cccnc1)c1ccc([N+](=O)[O-])o1,76,0,-,-,-,0
COc1ccc(Nc2nc(-c3sc(C)nc3C)cs2)c(OC)c1,60,0,-,-,-,40
O=C(NCC1OCCc2ccccc21)c1cc(COc2c(F)cccc2F)on1 (centres undefined),82,0,103,98,0,0
O=C(NCCNC(=O)c1cnccn1)c1ccc(Cl)c(Cl)c1,0,0,-,-,-,-
C/C(=N\NC(=O)COc1ccccc1-c1ccccc1)c1ccc(O)cc1O,74,0,0,0,-,42
CCOc1ccccc1N(CC(=O)NC1CCCCC1)S(=O)(=O)c1ccc(C)cc1,0,0,-,-,-,-
O=C(OCCCOc1ccc(F)cc1)c1ccc(O)cc1O,0,0,-,-,-,-
O=c1oc2ccccc2c(Nc2cccc3cccnc23)c1[N+](=O)[O-],61,0,0,0,0,0
CCN(CC)C(=O)CSc1nc(C)cc(-c2cccs2)c1C#N,0,0,0,0,0,-
COc1ccccc1OCC(=O)N/N=C1\CCc2ccccc21,0,0,0,0,0,-
O=c1c(Cl)c(Cl)cnn1Cc1ccc(F)cc1,27,0,0,0,51,0
O=C(CSc1nnnn1C1CC2CCC1C2)Nc1ccnc2ccccc12 (centres undefined),36,0,63,68,0,0
CC(=O)/C(C#N)=C1\NC(=O)C(Cc2ccc(C)c(C)c2)S1 (centres undefined),78,0,0,0,0,50
C(=C\c1nnc2c3ccccc3ncn12)/c1ccccc1,60,0,69,82,72,0
COc1ccc(/C=C/C(=O)OC2CCCCC2CN(C)C)cc1 (centres undefined),0,0,0,0,-,-
CCOC(=O)Nc1nc(-c2ccccc2)c(C(=O)c2ccc(Cl)cc2)s1,86,0,77,73,94,57
COc1ccccc1N1CCN(C(=O)C2CCCO2)CC1 (centres undefined),0,0,0,0,0,-
O=c1oc2ccccc2c(Nc2cccc3ccccc23)c1[N+](=O)[O-],0,0,0,0,0,-
Cc1cccc(CSc2ccc3nnc(-c4cccs4)n3n2)c1,0,0,0,0,0,-
CN(C)S(=O)(=O)c1ccc(NC(=O)N2CCN(c3cccc(C(F)(F)F)c3)CC2)cc1,0,0,0,0,0,-
SMILES,IEC-6 cytotox,KLF5 inhibitor,BaF3 parental,Ba/F3 V617F tox,APP transl inh,IEC-6 tox confirm
O=C(Nc1nc(-c2ccccn2)cs1)c1ccc2c(c1)OCCO2,28,0,0,0,0,0
O=C(Nc1cnn(Cc2ccc(Cl)cc2)c1)c1ccc([N+](=O)[O-])cc1,0,0,0,0,0,-
COc1ccc(OCCn2cc(/C(N)=N/O)c3ccccc32)cc1,0,0,0,0,0,-
Nc1cccc(C(=O)OCC(=O)Nc2cccc3c2C(=O)c2ccccc2C3=O)c1,0,0,0,0,0,-
COc1ccc(CC(=O)NCC(=O)N/N=C/c2ccc(C)o2)cc1,0,0,0,0,0,-
Cc1sc(NC(=S)NC(=O)c2ccco2)c(C(N)=O)c1C,0,0,0,0,0,-
O=C(Nc1nc2ccccc2[nH]1)c1ccc([N+](=O)[O-])cc1,0,0,0,0,0,-
COc1ccc(/C=N/Nc2nc3ccccc3[nH]2)cc1OC,0,0,0,0,0,-
Cc1ccc(S(=O)(=O)Cn2nnnc2C(CC(C)C)N2CCN(c3ccc(F)cc3)CC2)cc1 (centres undefined),0,0,0,0,0,-
O=C(CNCc1ccccc1)Nc1ccc(Oc2ccccc2)cc1,60,0,52,62,0,0
O=C(Cc1cn2ccsc2n1)OCc1ccccc1,35,0,0,0,0,0
CC1CC(C)C[N+](=C2C=C(N3CCCC3)CC(C)(C)C2)C1 (centres undefined),35,0,72,92,0,23
C/C(=N/Nc1ccc([N+](=O)[O-])cc1)c1c[nH]c2ccccc12,24,0,-,-,-,22
COc1cc(/C=C2\CCC/C(=C\c3ccc(O)c(OC)c3)C2=O)ccc1O,0,0,-,-,-,-
COc1ccc(C(NC(=O)c2c(F)c(F)c(F)c(F)c2F)c2ccccc2)cc1 (centres undefined),27,0,0,0,0,0
CCc1ccc2oc(C(=O)N3CCN(c4ccc(OC)cc4)CC3)cc(=O)c2c1,0,0,-,-,-,-
C#CCNc1c(C)c(C)nc2ncnn12,0,0,0,0,0,-
COc1ccc(C2=Nn3c([n+](C)c4ccccc43)SC2)cc1,30,0,77,100,0,24
COC(=O)/C(=C/c1cccnc1)NC(=O)c1ccccc1,0,0,0,0,0,-
COc1c(OC)c(O)c2c(=O)cc(-c3c(O)cccc3O)oc2c1OC,23,0,37,0,0,0
O=C(CN1C(=O)CSC1=O)c1ccccc1,0,0,0,0,0,-
C/C(=N/Nc1ccc([N+](=O)[O-])cc1)c1ccc(C)cc1C,0,0,0,0,0,-
CCOC(=O)Nc1ccc2c(c1)N(C(=O)CCN(CC)CC)c1ccccc1CC2,0,0,-,-,-,-
Cc1ccc2c(CNCc3ccccc3)cc(=O)oc2c1,28,0,-,-,-,29
CCCCOC(=O)c1ccc(NC(C)=O)cc1,24,0,0,0,0,0
SMILES,IEC-6 cytotox,KLF5 inhibitor,BaF3 parental,Ba/F3 V617F tox,APP transl inh,IEC-6 tox confirm
CCCOc1ccc2[nH]c(C(=O)N/N=C/c3cc(OC)c(OC)c(OC)c3)cc2c1,0,0,-,-,-,-
Cc1cc(NC(=O)CSc2nnc3c(C)cc4c(C)ccc(C)c4n23)no1,55,0,0,0,0,0
COc1ccc(/C=N/NC(=O)c2ccco2)cc1COc1ccc(F)cc1,0,0,-,-,-,-
O=[N+]([O-])c1cc([N+](=O)[O-])c2oc(-c3ccccc3)c(Br)c2c1O,29,0,-,-,-,0
COc1ccc(NCC(=O)N/N=C/c2c(C)nn(Cc3ccccc3)c2Cl)cc1,0,0,0,0,0,-
COc1ccc(/C=N\NC(=O)c2ccccc2F)cc1COc1ccc(F)cc1,23,0,-,-,-,0
CCN(CC)c1ccc(/C=N/NC(=O)c2ccco2)c(O)c1,0,0,0,0,-,-
CCC(CC)C(=O)Nc1cccc(S(=O)(=O)c2cccc(NC(=O)C(CC)CC)c2)c1,0,0,0,0,0,-
CC(C)CCNC(=S)Nc1ccccc1F,0,0,0,0,0,-
COc1ccc(CNC(=O)Cc2c(C(=O)O)[nH]c3ccccc23)cc1,0,0,0,0,0,-
Cc1cc2cc3c(cc2nc1SCC(=O)N1CCCC1)OCCO3,30,0,-,-,-,38
COc1ccc(OC)c(CN2C(=O)c3ccccc3C2C(=O)NCC2CCCO2)c1 (centres undefined),0,0,0,0,0,-
CCOc1ccc(-n2c(-c3ccc(Br)cc3)c[n+]3c2CCCCC3)cc1,29,0,79,96,0,0
